In all, about 33,000 sequences were measured (“E-score (-0.5 to 0.5)”: median about -0.035, highest 2% from about 0.35 on). This is one part of a sample in which the highest values are shown more often than they occur.
These sequences were tested against T1, Pdr3 (UniProt P33200) (assay: PBM E-score (8-mer binding enrichment) (E-score (-0.5 to 0.5)); higher = stronger / more preferred TF binding). Conditions: protein concentration: 200 nM; construct: GST-full length.
T1 sequence: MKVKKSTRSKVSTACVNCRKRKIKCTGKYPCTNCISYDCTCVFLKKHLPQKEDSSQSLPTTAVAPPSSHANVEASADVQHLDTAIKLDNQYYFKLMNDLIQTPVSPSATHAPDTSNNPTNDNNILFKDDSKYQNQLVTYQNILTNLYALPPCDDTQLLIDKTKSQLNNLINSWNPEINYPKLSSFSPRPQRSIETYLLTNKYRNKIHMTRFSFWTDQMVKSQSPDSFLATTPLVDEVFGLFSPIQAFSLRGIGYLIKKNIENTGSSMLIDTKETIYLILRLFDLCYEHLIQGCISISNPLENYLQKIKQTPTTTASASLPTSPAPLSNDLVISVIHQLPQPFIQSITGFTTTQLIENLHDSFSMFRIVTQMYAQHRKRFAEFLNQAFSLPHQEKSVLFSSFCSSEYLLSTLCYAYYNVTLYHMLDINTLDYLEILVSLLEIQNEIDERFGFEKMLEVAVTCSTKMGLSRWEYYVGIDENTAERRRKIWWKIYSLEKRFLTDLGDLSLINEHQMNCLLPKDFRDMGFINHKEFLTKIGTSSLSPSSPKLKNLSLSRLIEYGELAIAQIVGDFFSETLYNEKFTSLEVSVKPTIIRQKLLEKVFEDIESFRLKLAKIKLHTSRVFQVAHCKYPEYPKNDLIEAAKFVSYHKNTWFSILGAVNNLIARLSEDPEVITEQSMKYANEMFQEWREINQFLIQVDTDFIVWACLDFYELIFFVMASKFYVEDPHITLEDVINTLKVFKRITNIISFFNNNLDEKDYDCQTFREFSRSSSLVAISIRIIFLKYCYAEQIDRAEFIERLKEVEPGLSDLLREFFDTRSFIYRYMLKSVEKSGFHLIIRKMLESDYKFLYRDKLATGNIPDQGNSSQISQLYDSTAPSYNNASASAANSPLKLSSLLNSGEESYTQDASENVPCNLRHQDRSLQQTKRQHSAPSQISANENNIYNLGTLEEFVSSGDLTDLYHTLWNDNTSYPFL
Protocol: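 Universal 'all 10-mer' protein binding microarrays (Agilent AMADID 015681) probed with GST-tagged S. cerevisiae TFs (full-length or DBD) made by in vitro transcription/translation (PURExpress), about 100-200 nM. Bound TF was detected with fluorescent anti-GST. Each ungapped 8-mer (which stands for itself and its reverse complement) is scored by the PBM enrichment score (E-score), a modified Wilcoxon-Mann-Whitney statistic from -0.5 to +0.5, computed with the Universal PBM Analysis Suite. Scale: above 0.35 generally sequence-specific binding.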

Sequence | PBM E-score
GAACATAC | 0.0175
GTTCCACA | 0.0178
AATTCGAT | 0.0319
AGTACTGG | -0.222
CTCCCCGC | 0.34
GCGGAAGA | 0.393
ACCGGGCC | 0.25
CTATAAGC | -0.129
TAGTCCCA | -0.187
ATGTGGTA | -0.0392
GATCGGGC | 0.142
ACCGGATA | 0.151
ATCGGGGG | 0.0408
AGAGGGGC | -0.138
AATTCAGC | 0.0247
AGGGAAGC | -0.0866
ATCCCTGG | -0.0752
ACTGGAAC | 0.0779
CTTCAGGC | -0.224
ACGGAGCC | 0.305
ATCCCGCG | 0.465
AGCTCGGA | 0.316

Sequence | PBM E-score
AACGGAGC | 0.275
CGAGCGGC | 0.228
CAACTAGA | -0.0997
AGAGAGTC | -0.249
CCCCAACA | -0.274
CTGGTCTA | -0.254
AGCGGCAC | 0.118
AGTCTGCG | -0.259
CAAAAAAA | 0.211
CCAATTAC | -0.099
CCACCATA | 0.0173
CACCCGGG | 0.398
AAACCCGA | 0.243
AGCAAAAG | -0.336
GTATGGAC | 0.0423
CCAGACCG | 0.0829
GGCCGGAA | 0.431
ACGGAAAT | 0.452
GTGAAAGA | -0.0383
ATGCTACA | -0.24
CCTGGTCA | -0.169
AGCACCCT | -0.284

Sequence | PBM E-score
CGCGCGCC | 0.241
ACTAGCCG | 0.105
CCTCCGCC | 0.169
ACGGCTAG | -0.152
GGGCCGGA | 0.318
GGGAATCA | 0.0382
AGTTCCAG | -0.0101
GCGGGTGA | 0.26
ATCCGTTA | 0.364
TACTCAGA | -0.0418
ATAATCAT | 0.0794
CCGGAAGA | 0.403
ACACGGAT | 0.302
CCGGAAGC | 0.444
CCGTCGGA | 0.361
GCACCGTA | 0.067
CACGCGGA | 0.38
AGTTGCCG | 0.196
CTCCGTTA | 0.216
ATTCGGAC | 0.275
GGTTCTGA | -0.109
ACGGGTCG | 0.227

Sequence | PBM E-score
AATATTCC | 0.362
AATAGCGC | 0.0976
ACGGATCG | 0.236
AACCGGAA | 0.435
AGCCGGAT | 0.391
ACATTTAT | -0.248
AGCGGGCA | -0.048
ATACGGAC | 0.239
CTGGGAAG | -0.176
TCCCGGGA | 0.485
CCTCAAGC | -0.113
ACGCTATG | -0.187
AATCAACA | 0.115
AGGCATTG | -0.0729
GCGCGGCA | 0.237
ACCTTTAA | -0.0915
TCCCGGAA | 0.463
CGAGAGCG | 0.0432
AGTAAAAT | -0.11
ACAAGCAT | -0.0569

Reference: the supplement of paper PMC3334620
